# Sm TGR block – inhibitors of Schistosoma mansoni thioredoxin glutathione reductase. Q962Y6. purified TGR, DTNB reduction, TNB absorbance 405 nm. Potency, µM (highest dose often 114 µM), inactives show at the top dose activity change, negative = inhibition, actives largely listed as inhibitors. hit rate 3% among 360,000. AID 485364; note: % is set by controls: 0 for no effect and ±100 for the full control effect; nearly all actives have a fitted effect of over 60% in size
#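 Kinetic colorimetric format: TGR-catalysed, NADPH-driven DTNB reduction monitored via TNB absorbance. Enzyme dispensed at 20 nM; compound exposure 15 min at room temperature before reaction start.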
# Pf growth 96h – P. falciparum growth inhibition at 96 hours; P. falciparum luciferase reporter growth, 96 h; Potency, µM (series often up to 28.7 µM), for inactives: top-dose activity change, negative = inhibition, most hits filed as inhibitors; hit rate 6.9% among 320,000; AID 504834; note: % is set by controls: 0 for no effect and ±100 for the full control effect
#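 Two parasite generations (96 h, 37 C, 5% CO2) of compound exposure in infected erythrocytes (0.05% parasitemia, 2% hematocrit). Luciferase-reporter P. falciparum; decreased luminescence indicates inhibited growth, aimed at apicoplast-acting delayed death.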
# AMA1 RON2 block – inhibitors of Plasmodium falciparum AMA1-RON2 interaction | hit rate 0.2% among 360,000 | AID 720542 | Potency, µM (top dose mostly 58.2 µM), for the others: top-dose activity change, negative = inhibition, most hits filed as inhibitors | AlphaScreen AMA1-biotinylated RON2 peptide binding;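 note: 0% = vehicle wells and -100% = peptide control; nearly all actives have a fitted effect of over 45% in size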
#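 AMA1 (3D7) with his tag at 25 nM final met compounds first, then biotinylated RON2 peptide at 25 nM; detection used donor plus acceptor beads, 10 µg/mL apiece, read by AlphaScreen after 30 min at room temperature.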
# Pf growth 48h – P. falciparum growth inhibition at 48 hours (one generation); P. falciparum luciferase growth in erythrocytes, 48 h; Potency, µM (highest dose often 28.7 µM), without a hit: at the highest dose activity change, negative = inhibition, actives largely listed as inhibitors; hit rate 5.9% among 310,000; AID 504832; note: % is set by controls: 0 for no effect and ±100 for the full control effect
#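 Parasite viability was followed by luminescence of a genomically integrated firefly luciferase. Cultures held 0.1% parasitemia at 2% hematocrit (final), incubated under 5% CO2 at 37 C.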
# NS1 inh – blocks influenza NS1 protein function; AID 2326; hit rate 0.4% among 270,000; Potency, µM (highest dose often 46.1 µM), for the others: at the highest dose activity, positive = more growth; calls by dose curve; note: actives are rising curves; nearly all actives have a fitted effect of over 50% in size
#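 Recovery from NS1-induced slow growth read by OD600 in budding yeast switched to galactose assay medium (pH 6.0, -URA) at 1:100 dilution. Compound 23 nl per well; the matching strain lacking NS1 serves as control.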
# Starred values were filed as active, the others as inactive; i = inactive; ? = inconclusive; nt = not tested or not shown; [ ] = remark or other dose. Only some compounds are listed: those with a hit (about 11% of all), similar ones and a draw of the others. Unless noted, calls come from the whole dose curve; as a rule, active = well fitted curve in the direction sought with a large enough effect; inconclusive = small, poorly fitted or top-dose-only effect, or another doubt; inactive = no such curve, though single readings can be large; an effect the other way counts as inactive or inconclusive. Potency is the fitted concentration of half-maximal effect.
SMILES,Sm TGR block,Pf growth 96h,AMA1 RON2 block,Pf growth 48h,NS1 inh
COCCCn1c(C)nnc1SCC(=O)Nc1cccc(C)c1,-20.8%,1.8%,-1.6%,17.9%,6.2%
CC(C)(C)OC(=O)n1cc(/C=N/NC(=O)c2ccco2)c2ccccc21,-26.5%,-2.4%,-7.1%,-4.8%,-0.4%
COc1cccc(CN(C)C(=O)c2ccc(NC(=O)CC3SC(N4CCCC4)=NC3=O)cc2)c1OC (centres undefined),0.3%,6.57µM*,-11.9%,?,nt
CCOC(=O)/C=C1\CC(C(=O)OCC)Oc2ccccc21 (centres undefined),nt,nt,19.1%,nt,nt
O=S(=O)(Nc1cccc(-c2ccc(N3CCCCCC3)nn2)c1)c1ccccc1F,-10.0%,14.7µM*,-12.7%,98.7%,-5.4%
Cc1ccccc1NC(=O)c1nn(C)c2c1CS(=O)(=O)c1ccccc1-2,11.8%,13.1µM*,18.5%,1.5%,-9.4%
O=C(CC12CC3CC(CC(C3)C1)C2)NCC(c1ccc(F)cc1)N1CCOCC1 (centres undefined),4.9%,11.7µM*,-2.9%,11.7µM*,nt
CC(=O)Nc1ccc(S(=O)(=O)NNc2cccc(C)c2)cc1,14.1µM*,44.5%,0.9%,37.0%,-1.5%
CSc1ccc(CN2CCN(Cc3ccccc3)C(CCO)C2)cc1 (centres undefined),-13.2%,11.7µM*,-9.6%,-7.5%,0.3%
CCC1Nc2ncnc(N3CCN(c4ccccc4)CC3)c2N(Cc2ccc(C)cc2)C1=O (centres undefined),-31.8%,11.7µM*,-14.8%,?,nt
CCOc1ccc(N2CC(C(=O)N3CCCC3)CC2=O)cc1 (centres undefined),5.7%,11.7µM*,-3.6%,11.9%,-3.6%
CC1(C)CC(=O)C(CC2C(=O)CC(C)(C)CC2=O)C(=O)C1,2µM*,?,-22.0%,0.8%,3.6%
O=C(NCC1CCCN(C(=O)c2cc(Cl)ccc2F)C1)c1ccc(F)cc1 (centres undefined),5.8%,-19.1%,4.3%,22.1%,-1.3%
CCOC(=O)C1(CCOc2ccccc2)CCN(Cc2ccc(F)c(OC)c2)CC1,13.1%,14.7µM*,-5.6%,-65.4%,-19.2%
CC1=CCC2C(=O)N(c3cccc(C(=O)Nc4ccccc4Cl)c3)C(=O)C2C1 (centres undefined),?,-19.8%,-0.2%,-6.9%,-35.5%
N#Cc1ccc(/C=C/C(=O)c2ccccc2)cc1,8.91µM*,-20.2%,-4.5%,10.9%,-37.3%
O=C(CN1C(=O)COc2ccc(S(=O)(=O)N3CCOCC3)cc21)Nc1ccc(F)c(Cl)c1,0.6%,nt,nt,nt,nt
COC(=O)C1=C(C)N(c2ccc(OC)cc2)C(C)=C(C(=O)OC)C1c1ccc(OC)cc1,4.7%,?,-12.5%,?,-0.5%
O=C(COc1cccc(Br)c1)N/N=C/c1ccc2c(c1)OCCO2,nt,nt,37.8%,nt,nt
CC(C)N1C(=O)/C(=C/C=C/c2ccco2)C(=O)N(Cc2ccco2)C1=O,3.55µM*,3.8%,?,0.0%,12.3%
COc1ccccc1C1C(C(C)=O)=C(C)N=c2s/c(=C\c3cc(OC)c(OC)c(OC)c3)c(=O)n21 (centres undefined),-1.2%,?,0.2%,9.28µM*,19.7%
N#CCOC(=O)C1CCN(S(=O)(=O)c2ccc3c(c2)OCCO3)CC1,-0.5%,12.1%,15.1%,?,nt
CCc1cc2c(SCC(=O)NCC3CCCO3)ncnc2s1 (centres undefined),-4.3%,12.7%,-1.7%,20.5%,nt
CCOC(=O)C1(CCOC)CCN(Cc2cccc(OCc3ccccc3)c2)CC1,7.4%,?,-4.4%,?,5.0%
Cc1cccc(-c2nn(-c3ccccc3)cc2C(=O)N2CCN(C3CCS(=O)(=O)C3)CC2)c1 (centres undefined),-13.8%,1.9%,-0.7%[11.6 µM],7.0%,nt
SMILES,Sm TGR block,Pf growth 96h,AMA1 RON2 block,Pf growth 48h,NS1 inh
Cc1ccc2[nH]c3c(c2c1)CN(C(=O)CN1CCN(c2cccc(C)c2C)CC1)CC3,?,nt,-22.9%,?,7.8%
CC(C)(C)C(C(Oc1ccc(Cl)cc1)n1cncn1)n1nnnc1C(c1cccc(Cl)c1)N1CCCCC1 (centres undefined),-1.3%,2.08µM*,nt,1.85µM*,-8.4%
CCCCOC(=O)c1cc(=O)[nH]c2ccccc12,-1.2%,11.7µM*,0.7%,5.6%,22.6%
CC(=O)N(Cc1cc2cc(C)ccc2[nH]c1=O)c1cccc(C)c1C,-0.1%,9.28µM*,9.6%,0.1%,10.9%
O=C(NC1(C(F)(F)F)OCCO1)c1ccc(F)cc1,nt,10.2%,6.0%,-4.1%,-0.7%
Cc1ccc(/C=C2/C(=O)c3ccc(C(=O)O)cc3C2=O)o1,5.01µM*,8.28µM*,4.1%,28.1%,0.5%
Cc1cc(O)c(C(C[N+](=O)[O-])c2ccc(Cl)cc2Cl)c(=O)o1 (centres undefined),50.1µM*,nt,-2.6%,-6.7%,-45.1%
